BRCA1 expr up: qHTS Assay to Identify Small Molecule Activators of BRCA1 Expression; MCF7-BRCA1-FFLuc reporter, luminescence, 48 h; response scale: scaled: vehicle 0%, 10 µM genistein 100%; Potency, µM (doses to about 46.1 µM), for the others: at the top dose activation, usual class: activators; actives 1.1% (n = 380,000); AID 624202, 2012; note: potency is the fitted concentration of half-maximal effect; nearly all actives have a fitted effect of over 80% in size
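Luminescence from a BRCA1-driven firefly luciferase in MCF7 cells was the read-out, taken 15 min after substrate addition following 48 h compound exposure at 37 °C. Data were normalized to a 10 microM genistein control and DMSO vehicle.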
Nrf2 inh: Nrf2 qHTS screen for inhibitors. Potency, µM (doses to about 46 µM), inactives show at the top dose activity change, negative = inhibition, most hits filed as inhibitors. actives 2.1% (n = 360,000). A549 ARE-Fluc reporter, luciferase luminescence, 18-24 h; note: potency is the fitted concentration of half-maximal effect; % is set by controls: 0 for no effect and ±100 for the full control effect; nearly all actives have a fitted effect of over 60% in size
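Quantitative HTS in A549 cells stably bearing an antioxidant response element-firefly luciferase construct. Inhibition of Nrf2-driven transcription was scored by luminescence after 18-24 h of compound exposure at 37 °C.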
IL2 activator: qHTS of IL-2 Activators; AID 652025, 2013; IL-2 activation reporter assay, cell-based qHTS; stimulated with anti-CD3/CD4/CD28 beads; in transgenic mouse T cells; activation, % (series mostly up to about 46 µM); actives 0.065% (n = 360,000); in the data active = activation above about 50%; inconclusive = mostly about 30% to 49%; note: 0% is about no effect
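Unstimulated transgenic mouse T cells, 750 per well, received compound and, after 60 minutes, anti-CD3/anti-CD4 bead plus anti-CD28 stimulation. EGFP and DsRed were quantified after 18 hours.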
p53 reactivator: qHTS assay for re-activators of p53 using a Luc reporter; H1299 p53-A138V BP100-luciferase reporter, luminescence, 24 h; Potency, µM (titrated, usually from 92.2 µM), without a hit: at the top dose activity change, positive = activation, actives largely listed as activators; AID 504706, 2011; actives 0.063% (n = 320,000); note: potency is the fitted concentration of half-maximal effect; % of control where 0% means no effect; nearly all actives have a fitted effect of over 45% in size
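H1299 (p53-null), stable ts p53-A138V + BP100-Luc; 1000 cells/well, Opti-MEM/10% FBS; cpd 4 pt, 1:5; 24 h, 37 deg C, 5% CO2; detection reagent 10 min RT; luminescence.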
A549 tox-1: Nrf2 qHTS screen for inhibitors: counterscreen for cytotoxicity. A549 ARE-Fluc cells, CellTiter-Fluor viability, 18-24 h. Potency, µM (series often up to 46 µM), for the others: at the top dose activity change, negative = cytotoxicity, actives largely listed as inhibitors. actives 0.16% (n = 390,000); note: potency is the fitted concentration of half-maximal effect; % is set by controls: 0 for no effect and ±100 for the full control effect
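Cytotoxicity counterscreen: CellTiter-Fluor fluorescence was measured in A549 ARE_Fluc cells after 18-24 h of compound exposure in a concentration series. The subsequent BugLite luminescent read reports ARE-luciferase activity.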
Nrf2 ARE act: qHTS of Nrf2 Activators | Potency, µM (titrated, usually from 46.1 µM), for the others: at the top dose activation, most hits filed as activators | AREc32 ARE-luciferase reporter (MCF7-derived line), luminescence, 24 h | AID 624171, 2012 | actives 0.31% (n = 410,000); note: potency is the fitted concentration of half-maximal effect; % of control where 0% means no effect; nearly all actives have a fitted effect of over 65% in size
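ARE-driven firefly luciferase activity in AREc32 cells measured after a 24 hr compound exposure at 37 deg C, using Steady-Glo reagent and a 30 min room-temperature hold.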
FLuc enzyme inh: Nrf2 qHTS screen for inhibitors: Purified Fluc Biochemical Counterscreen for Hit Validation; actives 4% (n = 1,400); Potency, µM (series often up to 57.5 µM), inactives show at the highest dose activity change, negative = inhibition, hits mostly inhibitors; shares compounds with Nrf2 inh; purified firefly luciferase, luminescence inhibition; note: potency is the fitted concentration of half-maximal effect; % is set by controls: 0 for no effect and ±100 for the full control effect; nearly all actives have a fitted effect of over 65% in size
Target sequence (P08659 whole entry, looked up): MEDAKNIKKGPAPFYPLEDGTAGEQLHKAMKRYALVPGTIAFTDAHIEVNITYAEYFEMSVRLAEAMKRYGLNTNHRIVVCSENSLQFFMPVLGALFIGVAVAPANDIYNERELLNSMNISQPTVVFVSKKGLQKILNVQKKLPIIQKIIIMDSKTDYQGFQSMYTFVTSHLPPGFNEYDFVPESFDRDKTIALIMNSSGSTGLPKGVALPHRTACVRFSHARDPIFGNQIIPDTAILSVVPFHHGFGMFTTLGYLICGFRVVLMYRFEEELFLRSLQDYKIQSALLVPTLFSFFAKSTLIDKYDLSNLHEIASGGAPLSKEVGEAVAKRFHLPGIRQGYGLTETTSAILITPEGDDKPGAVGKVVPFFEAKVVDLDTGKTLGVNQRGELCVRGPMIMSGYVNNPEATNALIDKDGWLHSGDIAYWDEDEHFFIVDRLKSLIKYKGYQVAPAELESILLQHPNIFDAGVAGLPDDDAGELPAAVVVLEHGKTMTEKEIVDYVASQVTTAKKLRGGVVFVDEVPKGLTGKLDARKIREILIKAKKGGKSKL
A549 tox-2: Nrf2 qHTS screen for inhibitors: A549 ARE-Fluc Cytotoxicity Counterscreen for Hit Validation | shares compounds with Nrf2 inh | actives 2% (n = 1,400) | AID 720523, 2013 | A549 ARE-Fluc cells, cytotoxicity counterscreen | Potency, µM (highest dose often 46.1 µM), for the others: at the highest dose activity change, negative = cytotoxicity, actives largely listed as inhibitors;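 note: potency is the fitted concentration of half-maximal effect; cells exposed to compounds for 18 to 24 hours; % is set by controls: 0 for no effect and ±100 for the full control effect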
Nrf2 ARE inh: Nrf2 qHTS screen for inhibitors: Nrf2 A549 ARE-Fluc Confirmation Assay for Hit Validation | shares compounds with Nrf2 inh | A549 ARE-firefly luciferase reporter, luminescence | Potency, µM (series often up to 46.1 µM), for inactives: at the highest dose activity change, negative = inhibition, actives largely listed as inhibitors | actives 74% (n = 1,400); note: potency is the fitted concentration of half-maximal effect; % is set by controls: 0 for no effect and ±100 for the full control effect; nearly all actives have a fitted effect of over 65% in size
Numbers without * were called inactive; ! = not confirmed by another sample. The list is not random: actives were taken first. Their share in the collection is about 3.2%. Unless noted, calls come from the whole dose curve; as a rule, active = well fitted curve in the direction sought with a large enough effect; inconclusive = small, poorly fitted or top-dose-only effect, or another doubt; inactive = no such curve, though single readings can be large; an effect the other way counts as inactive or inconclusive.

Screening CC(Nc1ncnc2sccc12)c1ccccc1 (centres undefined) returned BRCA1 expr up -17%, Nrf2 inh 1.6µM*, IL2 activator -3, p53 reactivator -1%, A549 tox-1 -7%, Nrf2 ARE act 0%, FLuc enzyme inh 0%, A549 tox-2 0% and Nrf2 ARE inh 1.5µM*.
Screening COCC1CCN(C(=O)c2cc(COc3ccc4ncccc4c3)on2)CC1 returned BRCA1 expr up -35%, Nrf2 inh 3.7µM*, IL2 activator -6, p53 reactivator -2%, A549 tox-1 -27%, Nrf2 ARE act -1%, FLuc enzyme inh -12%, A549 tox-2 -5% and Nrf2 ARE inh 7.3µM*.
O=c1[nH]c(SCc2ccccc2)ncc1S(=O)(=O)c1ccccc1 was read as BRCA1 expr up 0%, Nrf2 inh 4% and A549 tox-1 -2%.
Screening Cc1csc2ncnc(NC3CCN(Cc4ccccc4)CC3)c12 returned BRCA1 expr up -48%, Nrf2 inh 9.2µM*, IL2 activator 0, p53 reactivator -5%, A549 tox-1 -2%, Nrf2 ARE act 4%, FLuc enzyme inh -2%, A549 tox-2 -9% and Nrf2 ARE inh 4.1µM*.
Cc1ccc(C(=O)OCC(=O)NC(=O)c2cccn2C)cc1 was read as BRCA1 expr up -1%, Nrf2 inh 1.3µM*, IL2 activator -1, p53 reactivator -2%, A549 tox-1 17%, Nrf2 ARE act -3%, FLuc enzyme inh -15%, A549 tox-2 0% and Nrf2 ARE inh 1.6µM*.
COc1cc(/C=C2\COC/C(=C\c3cc(OC)c(OC)c(OC)c3)C2=O)cc(OC)c1OC was read as BRCA1 expr up -94%, Nrf2 inh 5.8µM*, IL2 activator -1, p53 reactivator -13%, A549 tox-1 9%, Nrf2 ARE act -3%, FLuc enzyme inh -1%, A549 tox-2 2% and Nrf2 ARE inh 0.12µM*.
COc1ccc(/C=N/N2CCOCC2)cc1O was read as BRCA1 expr up 1%, Nrf2 inh 10%, IL2 activator -3, p53 reactivator 28%, A549 tox-1 3% and Nrf2 ARE act 16%.
O=C(CCc1ccccc1)NC(NC(=S)Nc1cccc(Cl)c1)C(Cl)(Cl)Cl (centres undefined) was read as BRCA1 expr up -47%, Nrf2 inh inconclusive, IL2 activator -2, p53 reactivator -12%, A549 tox-1 -1% and Nrf2 ARE act 0%.
`O=C(/C=C/c1cccs1)NC(=S)Nc1ccc(S(=O)(=O)Nc2ccccc2C(F)(F)F)cc1` gave BRCA1 expr up -6%, Nrf2 inh 8.2µM*, IL2 activator 2, p53 reactivator 0%, A549 tox-1 -10%, Nrf2 ARE act 3%, FLuc enzyme inh -28%, A549 tox-2 -9% and Nrf2 ARE inh -11%.
CCCCCc1ccc(OCCOCCn2c[n+](C)c3ccccc32)c(CCCCC)c1 was read as BRCA1 expr up -79%, Nrf2 inh 7.3µM*, IL2 activator -3, p53 reactivator -8%, A549 tox-1 -25%, Nrf2 ARE act -5%, FLuc enzyme inh -1% and A549 tox-2 inconclusive.
`COCCCNC(=O)CC1C[C@H](C(=O)N2CCCCC2)[C@@]2(CCc3ccccc3)c3[nH]c4ccc(OC)cc4c3CCN2C1=O` (some centres undefined) gave BRCA1 expr up 1%, Nrf2 inh -20%, IL2 activator 0, p53 reactivator -17%, A549 tox-1 -10% and Nrf2 ARE act 0%.
CCN(CC)S(=O)(=O)c1ccc2oc(C(=O)Nc3cc(C)ccc3OC)c(C)c2c1 was read as A549 tox-1 4% and Nrf2 ARE act 0%.
Screening COc1ccc(CN(C)C(=O)CNC(=O)c2ccc3ccccc3c2)c(OC)c1 returned BRCA1 expr up 1%, Nrf2 inh inconclusive, IL2 activator 3, p53 reactivator -15%, A549 tox-1 1% and Nrf2 ARE act 0%.
For COc1ccc(C2c3cc(OC)c(OC)cc3CC(=O)N2c2ccc(C)cc2)cc1 (centres undefined) the results were Nrf2 inh -23%, A549 tox-1 0% and Nrf2 ARE act 4%.
`O=C(COc1ccccc1C(=O)OCC(=O)Nc1cccc2ccccc12)Nc1ccc(Br)cc1` gave BRCA1 expr up 1%.
For CCCCNc1cc(C(=O)O)cc(S(N)(=O)=O)c1Oc1ccccc1 the results were BRCA1 expr up 5%, Nrf2 inh 5.8µM*, IL2 activator -1, p53 reactivator 5%, A549 tox-1 -3%, Nrf2 ARE act 0%, FLuc enzyme inh 2%, A549 tox-2 -7% and Nrf2 ARE inh 6.5µM*.
Cc1ccc(S(=O)(=O)N2CCN(c3cc(-c4cccs4)nc4ccccc34)CC2)cc1 was read as BRCA1 expr up 14%, Nrf2 inh 8% and A549 tox-1 11%.
For Cc1c(C(=O)N2CCC(Cc3ccccc3)CC2)sc2ncnc(N3CCC(C)CC3)c12 the results were BRCA1 expr up 0%, Nrf2 inh -4%, IL2 activator 0, p53 reactivator -1%, A549 tox-1 1% and Nrf2 ARE act 0%.
COCCNC(=O)CSc1ncnc2sc(-c3ccccc3)cc12 was read as BRCA1 expr up 22%, Nrf2 inh 6%, IL2 activator 0, p53 reactivator 3%, A549 tox-1 -3% and Nrf2 ARE act 5%.
For COc1cc(C)c(Br)cc1S(=O)(=O)NCc1ccncc1 the results were BRCA1 expr up -15%, Nrf2 inh 3.3µM*, IL2 activator 0, p53 reactivator -8%, A549 tox-1 -6%, Nrf2 ARE act 0%, FLuc enzyme inh 1%, A549 tox-2 5% and Nrf2 ARE inh -32%.
`COc1ccc(-n2cc(-c3ccc(C)cc3)[n+]3c2SCC3)cc1` gave BRCA1 expr up -85%, Nrf2 inh 9.2µM*, IL2 activator 0, p53 reactivator -4%, A549 tox-1 inconclusive, Nrf2 ARE act 2%, FLuc enzyme inh 2%, A549 tox-2 -7% and Nrf2 ARE inh 5.2µM*.
`Cc1ccc(NC(=O)N2CCC(CN3CCCC3)CC2)c(C)c1` gave Nrf2 inh 5%, A549 tox-1 6% and Nrf2 ARE act 0%.

Screens as filed in PubChem.
